# Screen size: about 31,000 compounds; about 360 (1.2%) were called active. How the calls were made is not given here. The entries come from a sample that favours actives as a whole.
# Target: DNA-binding protein inhibitor ID-4 (Homo sapiens) (UniProt P47928)
# Experiment: PubChem AID 624137;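 further: a binder raises fluorescence above local background on the spot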
# Details: small molecule microarray, Flag-ID4 binding, fluorescence F/B
# Sequence of DNA-binding protein inhibitor ID-4 (Homo sapiens) (P47928 whole entry, looked up): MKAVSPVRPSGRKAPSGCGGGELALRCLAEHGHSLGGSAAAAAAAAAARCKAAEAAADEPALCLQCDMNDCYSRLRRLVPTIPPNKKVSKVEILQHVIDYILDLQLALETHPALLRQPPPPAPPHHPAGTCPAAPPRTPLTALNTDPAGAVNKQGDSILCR
row,SMILES,outcome
1,COc1ccc2[nH]cc(CCNCc3ccc(Br)cc3)c2c1,inactive
2,Cc1cc(OCc2cc(C(=O)O)oc2C)c2c3c(c(=O)oc2c1)CCCC3,inactive
3,Cc1ccc(OC(=O)N(C)C[C@@H]2OCc3cnnn3CCCC(=O)N([C@H](C)CO)C[C@@H]2C)cc1,inactive
4,COC(/C=C/CC/C=C/C(=O)O)C(O)C(C)C(O)/C(C)=C/C(C)C(=O)CCCC1CC(=O)NC(=O)C1 (stereo not given),inactive
5,c1cncc(CNCCc2c[nH]c3ccccc23)c1,active
